HTT cytoprotect: cytoprotection in Huntington HTT-Q103 PC12 cell model. PC12 HTT-Q103 induced, cytoprotection, ATP luminescence, 40 h. Potency, µM (doses to about 56.4 µM), for inactives: cytoprotection (ATP increase), most hits filed as activators. actives 0.14% (n = 230,000); note: potency is the fitted concentration of half-maximal effect; % of control where 0% means no effect; nearly all actives have a fitted effect of over 45% in size
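Stable PC12 Q103-GFP cells in serum-supplemented, phenol red-free DMEM; induction by tebufenozide at 100 nM final; compound dose series; cell viability quantified luminescently from ATP.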
PNC assembly inh: perinucleolar compartment assembly inhibition | PC3M PTB-GFP, PNC prevalence imaging, 16 h; hits give low values | activity change (PNC), negative = inhibition, % at 10 µM | actives 3.1% (n = 140,000) | AID 2417;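 active = readout at or below -70, meaning at least 70% loss of cells showing the perinucleolar compartment, a nuclear body marking cancer cells; inconclusive = readout between -30 and a set limit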;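 note: plate controls were DMSO wells for no effect and camptothecin positive control wells for full effect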
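Read-out is percentage of cells bearing a perinucleolar compartment, from automated 20x imaging of fixed, Hoechst-stained PC3M PTB-GFP cells. Cells were seeded 4 h, then exposed 16 h to compound (23 nl of library stock) in duplicate plates.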
ALOX12 inhib: 12-hLO (ALOX12) enzyme inhibition; actives 0.12% (n = 150,000); P18054; Potency, µM (series often up to 57.1 µM), for the others: at the highest dose activity change, negative = inhibition, usual class: inhibitors; purified 12-hLO, xylenol orange hydroperoxide absorbance; note: potency is the fitted concentration of half-maximal effect; % is set by controls: 0 for no effect and ±100 for the full control effect; nearly all actives have a fitted effect of over 55% in size
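Hydroperoxide output read as Fe(III)-xylenol orange absorbance, 573-to-405 nm ratio, after 30 min reaction with 40 uM arachidonic acid. Enzyme: 150 nM purified human 12hLO, 15 min compound preincubation; 25 mM Hepes pH 7.0, room temperature.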
NPSR antagonist: blocks cAMP signaling of the human neuropeptide S receptor | CHO-NPSR cells, cAMP TR-FRET, antagonist mode | Potency, µM (highest dose often 38.3 µM), inactives show top-dose activity change, negative = inhibition, usual class: inhibitors | actives 1% (n = 220,000) | AID 1461; note: potency is the fitted concentration of half-maximal effect; % is set by controls: 0 for no effect and ±100 for the full control effect; nearly all actives have a fitted effect of over 50% in size
Target sequence (Q6W5P4 whole entry, looked up): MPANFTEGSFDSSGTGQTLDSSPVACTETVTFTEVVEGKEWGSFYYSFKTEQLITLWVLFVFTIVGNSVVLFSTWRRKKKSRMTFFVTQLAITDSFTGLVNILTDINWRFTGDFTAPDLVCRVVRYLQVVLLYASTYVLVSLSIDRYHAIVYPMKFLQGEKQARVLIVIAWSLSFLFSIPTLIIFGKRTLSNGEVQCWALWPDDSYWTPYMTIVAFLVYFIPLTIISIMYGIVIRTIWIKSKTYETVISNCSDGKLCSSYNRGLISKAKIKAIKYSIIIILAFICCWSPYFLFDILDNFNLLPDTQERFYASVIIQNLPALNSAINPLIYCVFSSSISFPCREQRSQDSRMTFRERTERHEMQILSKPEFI
IMPase cell inh: IMPase inhibition in cells; CHO-M1 cells, IP1 accumulation, HTRF TR-FRET ratio; inhibition (IP1 accumulation), % at 46.1 µM; 120,000 tested, under 10 active; active = well fitted curve in the direction sought with a large enough effect in the signal ratio, not every such curve was filed as active; inconclusive = small, poorly fitted or top-dose-only effect, or a change in a side signal; inactive = no such curve, though single readings can be large or run the other way; the % refers to the signal ratio;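 note: cells stimulated with carbachol in lithium chloride buffer; plate controls were DMSO basal wells for no effect and reference inhibitor wells for full effect; higher means more IMPase inhibition seen as more IP1 and lower FRET ratio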
Target sequence (P97697 whole entry, looked up): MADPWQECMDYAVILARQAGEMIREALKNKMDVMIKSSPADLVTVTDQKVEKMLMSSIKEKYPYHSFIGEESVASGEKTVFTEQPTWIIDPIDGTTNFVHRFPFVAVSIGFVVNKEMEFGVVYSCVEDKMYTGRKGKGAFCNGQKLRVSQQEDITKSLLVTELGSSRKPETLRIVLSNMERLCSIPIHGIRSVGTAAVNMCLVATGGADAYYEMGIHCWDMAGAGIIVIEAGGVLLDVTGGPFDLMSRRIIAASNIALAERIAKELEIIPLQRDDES
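Elevated IP1 in lysates lowers TR-FRET signal (665/620 ratio and 620 channel reported). Cells were CHO-M1, given carbachol (50 uM as added) plus 50mM LiCl, pH 7.4, 30 min, 37C; compounds titrated up to 46 uM; AC50 by Hill equation.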
HTT aggregate: mutant huntingtin aggregation inhibition | PC12 HttQ103-GFP aggregates, Acumen cytometry, 40 h | Potency, µM (doses to about 46.1 µM), inactives show top-dose activity change, negative = inhibition, most hits filed as inhibitors | actives 1.1% (n = 220,000); note: potency is the fitted concentration of half-maximal effect; % is set by controls: 0 for no effect and ±100 for the full control effect; nearly all actives have a fitted effect of over 60% in size
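PC12/HTTQ103-GFP, ecdysone-inducible; teb 100 nM; cpd qHTS titration; GFP aggregates read on laser cytometer, Ex 488/Em 500-530 nm.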
* hit, by the source's call; ? = inconclusive; / = no result given; [ ] = remark or other dose. Hits are enriched below; roughly 3.3% of the tested compounds scored in any of these assays. Unless noted, calls come from the whole dose curve; as a rule, active = well fitted curve in the direction sought with a large enough effect; inconclusive = small, poorly fitted or top-dose-only effect, or another doubt; inactive = no such curve, though single readings can be large; an effect the other way counts as inactive or inconclusive.

SMILES	HTT cytoprotect	PNC assembly inh	ALOX12 inhib	NPSR antagonist	IMPase cell inh	HTT aggregate
O=C(C1CCCN(Cc2cccnc2)C1)N1CCCCC1 (stereo not drawn)	-85%	-82*	-12%	-9%[46.1 µM]	5	?
O=C(/C=C\c1ccco1)Nc1cc([N+](=O)[O-])ccc1F	-79%[10 µM]	-134*	-3%	5%	/	?
CCCC(=O)O[C@]1(C(=O)CCl)[C@@H](C)C[C@H]2[C@@H]3CCC4=CC(=O)C=C[C@]4(C)[C@@]3(F)C(=O)C[C@@]21C	/	36	-4%	3.2µM*	/	-14%
CC(C)NC(=O)C1CCN(C2CCN(C(=O)c3ccc4cccc(F)c4n3)CC2)CC1	14%[10 µM]	/	/	12%	/	-2%[9.22 µM]
CCn1c(SCC(=O)N2CCOCC2)nc2c(c1=O)SC(C)C2 (stereo not drawn)	-16%[10 µM]	-100*	-2%	-11%[46.1 µM]	-13	1%
CC1(OC(=O)c2cnc3ccccc3n2)C(=O)C=C2C=C(c3ccsc3)OC=C2C1=O (stereo not drawn)	20%	/	8%	/	/	/
Cc1ccc(CN(c2ccc(C(=O)N3CCc4ccccc4C3)cc2)S(C)(=O)=O)cc1	-19%	?	-11%	?	-4	-24%
c1ccc(Nc2nc(-c3ccccn3)cs2)cc1	-36%	6	-12%	?	0	-6%
Cc1ccc(S(=O)(=O)NCCSc2nnnn2-c2ccc(C(N)=O)cc2)cc1	-6%	16	10%	-10%[46.1 µM]	-11	2%
CCCn1c(C)nc2c(NCc3ccccc3)nc(C)nc21	-40%	/	-5%	/	/	/
CCOC(=O)/C(C#N)=C1\C=CN(C)C(C)=N1	22%[10 µM]	-100*	1%	-1%[46.1 µM]	0	-10%
CC(C)(CO)N=C1NS(=O)(=O)c2cc([N+](=O)[O-])ccc21	/	63	-4%	19%	/	10µM*
O=c1[nH]nc(Cc2ccc(Cl)cc2Cl)c2ccccc12	-8%	-9	1%	?	5	?
C=C[C@](C)(O)CCC=C(C)C	/	/	-1%	/	/	/
CCn1c(SCC(=O)Nc2nnc(C)s2)nc2c(c1=O)SC(C)C2 (stereo not drawn)	-8%	?	1%	-11%[46.1 µM]	2	?
O=C(NCCc1ccccc1)Nc1cccc(Cl)c1	30%[10 µM]	0	-3%	-6%	/	-18%
CCCCNc1ccc2c3c(cccc13)C(=O)N(CCCC)C2=O	-16%[10 µM]	/	/	?	/	?
CN1/C(=C/C(=O)C2CC2)C(C)(C)c2ccccc21	-12%	/	/	-4%	/	?
c1ccc(-c2cc3c(nn2)CCc2nonc2-3)cc1	-4%[10 µM]	-102*	4%	4%[46.1 µM]	4	-13%
C=CC1=C2C=C(C3CC3)N(c3ccc(OC)cc3)C=C2C(=O)C(C)(OC(=O)c2ccco2)C1=O (stereo not drawn)	-15%[10 µM]	/	-4%[11.4 µM]	/	/	/
CC(C)OP(=O)(OC(C)C)/C(C=O)=N\Nc1ccc([N+](=O)[O-])cc1	14%[10 µM]	/	/	?	/	10%[9.22 µM]
S=C(NCc1ccco1)Nc1ccc(Cl)c(Cl)c1	-53%	4	18µM*	0%[46.1 µM]	-18	?
O=c1c2ccccc2nc2n1C(CSCc1ccc(Cl)cc1)CS2 (stereo not drawn)	-2%[10 µM]	14	4%	-15%[46.1 µM]	7	11µM*
COc1ccc(CCNC(=O)CN(c2ccc(OC)c(OC)c2)S(C)(=O)=O)cc1	13%	-139*	5%	-2%[46.1 µM]	0	5%
Oc1c(Cl)cc(Cl)cc1Sc1cc(Cl)cc(Cl)c1O	-53%	32	?	-57%	/	10µM*
SMILES	HTT cytoprotect	PNC assembly inh	ALOX12 inhib	NPSR antagonist	IMPase cell inh	HTT aggregate
CCCCCCCCCCC1=C(C)C(=O)C(OC)=C(OC)C1=O	-48%	/	/	/	/	/
CC(C)CC(=O)Nc1ccc(C(=O)NNC(=S)NC(=O)C2CCCCC2)cc1	18%	?	-19%	-14%[46.1 µM]	-7	10µM*
COc1ccc(OCc2nnnn2-c2ccccc2)cc1	-3%[10 µM]	-93*	3%	-4%[46.1 µM]	7[1.84 µM]	7%
COc1ccc(NS(=O)(=O)c2cc(NC(=O)C3CCCO3)ccc2N2CCCCC2)cc1 (stereo not drawn)	-52%	/	/	10µM*	/	-6%
COc1ccccc1N1CCN(Cc2c[nH]c3ccccc23)CC1	-13%[10 µM]	/	/	8%[7.67 µM]	/	-19%[9.22 µM]
COc1ccc(N(CC(=O)Nc2ccccc2F)S(=O)(=O)c2ccc(C)c([N+](=O)[O-])c2)cc1	6%[10 µM]	/	/	-33%	/	18%
COc1ccc(N/N=C(\C=N\O)C(=O)c2ccc(OC)cc2)cc1	-52%	-112*	-16%	?	13	-4%
Cc1ccc2cc(C#N)c(SCC(=O)NCc3ccco3)nc2c1	-8%[10 µM]	-82*	-8%	-22%[46.1 µM]	-22	5%
CN(C)CCCNC(=O)COc1ccc(Br)cc1Cl	/	-87*	0%	13%	/	-1%
Clc1cccc(Cl)c1CNC1CCCC1	-8%	22	10%	?	3	0.11µM*
COc1ccc(-n2nc(C#N)c(Cl)cc2=O)cc1	-3%[10 µM]	/	/	-23%	/	25µM*
CC(=O)O[C@]1(C(C)=O)CC[C@H]2[C@@H]3C[C@H](C)C4=CC(=O)CC[C@]4(C)[C@H]3CC[C@@]21C	5%	13	-6%	2.5µM*	/	18%
O=C(CSc1nnc(-c2ccco2)n1Cc1ccccc1)NCc1ccccc1	22%[10 µM]	200	2%	-7%[46.1 µM]	3	0%
C=CCN1C(=O)C2(/C(=C(\O)c3ccc4c(c3)OCCO4)C(=O)C(=O)N2CCCOC)c2ccccc21 (stereo not drawn)	-15%[0.074 µM]	-96*	12%	10%[46.1 µM]	-21	-3%

High-throughput results deposited in PubChem BioAssay by National Center for Advancing Translational Sciences (NCATS).
